Laboratory results taken from ChEMBL document CHEMBL3988442, “University of Dundee, Small-Polar-MMV Screening Library” (2021).
About 13,000 (27%) of roughly 48,000 compounds showed an effect of 50% or more. This is one part of the list.

Test system: Wolbachia pipientis
Assay: Anti-Wolbachia Cell-Based Screen
Format: functional
Set-up: scale not given: in the data most compounds retested in dose-response had high values
Details: 5 µM

Row | Compound | Percent Effect
1 | CCNC(=O)NC(=O)CNC1(c2noc(C)n2)CCCC1 | 91.61%
2 | COCCCC(=O)N(CCC(=O)O)Cc1ccc(F)c(F)c1 | 97.51%
3 | O=C(NCCc1c[nH]cn1)C1CCCN(Cc2ccco2)C1 (stereo not drawn) | -20.31%
4 | O=C(NCCOCCO)[C@@]12CNC[C@@H]1CN(C1CCCC1)C2 | -7.865%
5 | COCCN1CCc2ncnc(OC(C)C)c2CC1.O=C(O)C(F)(F)F | 107.2%
6 | COCc1nn(Cc2ccc(Br)s2)c(=O)o1 | 93.51%
7 | Cc1nn(C)c(N(C)C)c1CNCc1ccccc1Cn1cncn1 | 3.483%
8 | COc1ccc(O[C@H]2COCCN(C(=O)c3ccno3)C2)cc1 | -10.22%
9 | CCC(CC)(CCCNC(=O)c1c(C)noc1C)C1OCCO1 | -3.207%
10 | CCOCC(=O)N1CSCC1C(=O)N(C)Cc1ccco1 (stereo not drawn) | 113.6%
11 | COc1ccccc1C(=O)N1CCN(C(=O)CCn2ccnc2)CC1 | 1.871%
12 | CN(Cc1c(F)cccc1Cl)C(=O)c1cnn(CCN2CCCCC2)c1 | 4.459%
13 | CC(C)NC(=O)N1CC[C@@H]2CN(S(C)(=O)=O)CCO[C@@H]2C1 | 112.1%
14 | c1ccc(-c2nc(CN3CCCC(Cn4cncn4)C3)co2)cc1 (stereo not drawn) | 5.722%
15 | Cc1noc([C@@H]2CC[C@@H]3[C@@H](CCN3S(=O)(=O)c3cccnc3)O2)n1.O=C(O)C(F)(F)F | 4.369%
16 | Cc1cc(CN2CCN(CC3CC3)[C@@H]3CS(=O)(=O)C[C@@H]32)ccc1F | 0.5835%
17 | C=C(C)CN1CCC(NC(=O)NCCc2cccc(C(N)=O)c2)CC1 | -8.268%
18 | COCCN1CCN(C(=O)c2ccncc2F)Cc2cccnc21 | 4.379%
19 | CCC(CO)N(Cc1cccs1)C(=O)CSC (stereo not drawn) | -12.18%
20 | Cc1c(C(=O)NC2CCCOC2)nnn1-c1ccc(Cl)cc1F (stereo not drawn) | -27.09%
21 | CNC(=O)C1CCC(NC(=O)N(C)Cc2c(C)noc2C)CC1 (stereo not drawn) | 3.279%
22 | CC(=O)N1CCN(c2cc(N(C)C)cnn2)CC1 | 5.157%
23 | CCc1cc(CNC(=O)NCc2ccc(N3CCCCC3)cc2)on1 | -23.7%
24 | Cc1nc2sccn2c1C(=O)N1CCc2c(nc(N(C)C)[nH]c2=O)C1 | 14.79%
25 | CC(C1CCN(Cc2cnn(C)c2C2CC2)CC1)N(C)C (stereo not drawn) | -2.941%

Row | Compound | Percent Effect
26 | COc1cccc(CN(C)Cc2cccc(C#N)c2)c1OC | -9.148%
27 | Fc1ccc2c(c1)C(NCc1nnc3n1CCCCC3)CCCO2 (stereo not drawn) | -5.807%
28 | Cc1ccc(CNC2CCN(CCc3ccncc3)CC2)cc1C | 2.941%
29 | CN(C)C(=O)[C@@H]1C[C@@H]2CCN(C3CCOCC3)C[C@H]2O1.O=C(O)C(F)(F)F | 104.8%
30 | Cc1ccccc1N1CCCN(C(=O)c2nn(C)cc2Cl)CC1 | 7.51%
31 | Cn1nccc1-c1cnc2n1CCNC21CCN(C(=O)C2(C)CC2)CC1 | 92.03%
32 | CCC(=O)N1CCC2(C=C(C(=O)N3CCCC3)c3ccccc32)CC1 | 109%
33 | Cn1cccc1C(=O)N[C@@H]1CN(S(C)(=O)=O)[C@@H]2COC[C@@H]21 | -0.3534%
34 | CCc1nnc(CNC2CCN(c3ncnc4c(C)csc34)CC2)s1 | 6.605%
35 | CCC1CN(C(=O)c2cnc(-c3cnn(C)c3)s2)CCO1 (stereo not drawn) | -21.53%
36 | COc1ccc(CN2CCOC[C@H](OCc3ccccc3)C2)cc1 | -4.744%
37 | Cc1c(C(=O)NCCC(=O)N2CCOCC2)oc2c(C)cccc12 | -0.1879%
38 | CO[C@H]1CC[C@H]2[C@H]1OCCN2C(=O)CC1=CCCCC1 | 98.05%
39 | CC(C)[C@@H]1CN(Cc2ccccc2C#N)C[C@H]1C(=O)O | -3.453%
40 | O=C1CCOCCN1Cc1ccc(C(F)(F)F)c(F)c1 | -2.892%
41 | CCc1cccc2cc(CNCCCN3CCOCC3)c(=O)[nH]c12 | 109.4%
42 | CCc1ncnc2c1CCN(Cc1cccs1)CC2.O=C(O)C(F)(F)F | -3.657%
43 | CC(C)CCN(C(=O)Nc1cccc(C(=O)N(C)C)c1)C1CC1 | -4.492%
44 | COc1cc(C2CC(=O)c3c(O)cc(O)cc3O2)ccc1O (stereo not drawn) | 4.847%
45 | Cc1nc(S(=O)(=O)NCCC(=O)NCc2ccc(C#N)cc2)cn1C | -22.12%
46 | Cc1ccc(CNC(=O)N2CCN(S(C)(=O)=O)CC2)n1C | -9%
47 | O=C(Nc1cccnc1)[C@H]1C[C@H]2OCC[C@H]2N(C(=O)c2ccsc2)C1.O=C(O)C(F)(F)F | -10.81%
48 | CCSc1ccccc1C(=O)NCC1CCN(Cc2ccsc2)CC1 | 107.8%
49 | O=C(c1ccco1)N1Cc2nccn2CC(Cn2ncccc2=O)C1 (stereo not drawn) | 108.6%
50 | CCCc1nnc(N(C)CC2CCN(CC(C)C)CC2)o1 | -8.883%

Row | Compound | Percent Effect
51 | Cc1nc(C2CCCN2C(=O)c2cnns2)no1 (stereo not drawn) | -16.56%
52 | CCc1ccc(CN2CCC3(CC2)CNC(=O)CO3)o1.O=C(O)C(F)(F)F | -11.34%
53 | O=C(NCc1ccc(N2CCSCC2)cc1)NCc1cc[nH]n1 | -6.382%
54 | O=C(NCc1cccc(-n2cncn2)c1)NCC(C1CC1)C1CC1 | -15.59%
55 | CCN(Cc1nc(COC)no1)Cc1ccccc1OCC(=O)O | 10.36%
56 | Cc1cccc2c1nc(CCO)n2-c1ccc(NS(C)(=O)=O)nc1 | -11.32%
57 | Cc1ncsc1CCN1CCN(C(=O)c2ccc(=O)[nH]c2)CC1 | 12.93%
58 | O=C(c1ccc2nncn2c1)N1CCCC(n2ccnc2)C1 (stereo not drawn) | 105.7%
59 | COCC(=O)NC1CC2(CCN(CCN(C)C)CC2)c2ccccc21 (stereo not drawn) | 87.88%
60 | CN(CC1CN(CCn2cc(C#N)cn2)CCO1)c1cccnn1 (stereo not drawn) | -17.7%
61 | Cc1ccc2nc(C(=O)N3C[C@@H](C(=O)O)[C@H](c4cccnc4)C3)cn2c1 | 96.84%
62 | O=C(O)C(F)(F)F.O=C(c1cccnc1)N1C[C@@H](c2ccccc2)[C@@]2(CCNC2=O)C1 | -21.16%
63 | OCc1ccc(N2CCN(c3ncccn3)CC2)c(F)c1 | 10.85%
64 | CC(C)Cn1ccnc1CNC(=O)NC(C)(C)c1nccs1 | 4.874%
65 | Clc1ccccc1OC1CN(CC2CCOC2)C1 (stereo not drawn) | -8.991%
66 | Cc1cccc(-c2noc(CN3CC(n4cc(C)cn4)C3)n2)c1 | 6.599%
67 | O=C(O)CCc1nc2nccc(C(F)(F)F)n2n1 | 112.1%
68 | O=C(CCNC(=O)c1ccccc1N1CCOCC1)NC1CCCC1 | 3.858%
69 | Cc1ccc2c(n1)N(CCN(C)C)CCN(C(=O)c1ccsc1)C2 | -6.316%
70 | COc1cccc(CNC(=O)N2CCCC(Cn3cc(CN)nn3)C2)c1 (stereo not drawn) | -31.64%
71 | O=C(O)C(F)(F)F.O=C(O)c1cc(NS(=O)(=O)c2ccc(Cl)s2)ccc1N1CCOCC1 | 94.51%
72 | COc1cc(C)ccc1OCC(=O)Nc1ccnc(OCCN(C)C)c1 | 10.45%
73 | Cc1ccc(S(=O)(=O)NCCNc2cc(-n3cccc3)ncn2)c(C)c1 | 19.5%
74 | CCC1CN(C(=O)Nc2cnc3c(cnn3C(C)C)c2)CCO1 (stereo not drawn) | 6.429%
75 | CCNc1cc(N2CCN(C(=O)c3ccc(OC)cc3)CC2)nc(C)n1 | 4.812%

Row | Compound | Percent Effect
76 | Fc1cccc(-c2nc(CN3CCn4c(nnc4C4CC4)C3)co2)c1 | 2.763%
77 | CCc1nc(N)sc1C(=O)N1CCCC(COc2cccc(C)c2)C1 (stereo not drawn) | -15.03%
78 | c1ccc(OCCN2CCC(c3cnccn3)CC2)cc1 | 90.65%
79 | CCc1cccc(N2CCC(NC(=O)c3ccc(=O)[nH]n3)CC2)c1 | 3.328%
80 | Cc1nc(COCc2nc3c(o2)CN(C(=O)c2ccoc2)C3)cs1 | 0.193%
81 | Cc1cccc(CS(=O)(=O)CC(=O)NCCCOC(C)C)c1 | -2.072%
82 | O=C(CC1CC1)N1CCN(Cc2ccncc2)c2ncccc2C1.O=C(O)C(F)(F)F.O=C(O)C(F)(F)F | 106.6%
83 | CC(C)C1CN(C(=O)c2ccc3nccnc3c2)CCS1 (stereo not drawn) | -6.684%
84 | Cc1[nH]ccc1C(=O)N1CCC2(CC1)c1nc[nH]c1CCN2CC(C)C | 14.8%
85 | CSc1ccc(CNC(c2ccccc2)c2nccn2C)cc1 (stereo not drawn) | -1.677%
86 | O=C(c1coc(COc2ccccc2F)n1)N1CCCO1 | 104.9%
87 | CC(C)Sc1ccc(C(C)NC(=O)CNS(C)(=O)=O)cc1 (stereo not drawn) | -8.082%
88 | COc1ccc(CNC(=O)NCc2ccc(C(N)=O)cc2)cn1 | 4.713%
89 | CS(=O)(=O)N1C[C@@H]2CC[C@H](C1)N(C/C=C/c1ccc(F)cc1)C2 | -3.791%
90 | Cc1cccc(C)c1OCCNC(=O)CNC(=O)C1CCCC1 | -3.994%
91 | Cc1cc(Cl)ccc1C(=O)N[C@H]1CN(S(C)(=O)=O)C[C@@H]1C1CC1 | 11.67%
92 | Cn1ccnc1CN1CCC2(COCCN(S(=O)(=O)C3CC3)C2)C1 (stereo not drawn) | 106.3%
93 | c1cncc(-c2nnc(C3(c4ccc5c(c4)OCO5)CCOCC3)o2)c1 | 0.6275%
94 | O=c1[nH]c(CCN2CCN(CC(F)(F)F)CC2)nc2ccccc12 | -18.37%
95 | COc1ccc(CN(Cc2c[nH]cn2)CC2CCCO2)c(OC)c1.O=C(O)CC(O)(CC(=O)O)C(=O)O (stereo not drawn) | 99.96%
96 | CCn1cnnc1CN(C)c1nccc(C2CCCC2)n1 | -5.507%
97 | c1nc2c(c(N3CCOCC3)n1)CCNCC2 | 91.19%
98 | OCCO[C@H]1C[C@@H](O)C12CCN(Cc1nc(C(F)(F)F)no1)CC2 | 99.64%
